# Screens as filed in PubChem BioAssay.
# Ins promoter up – MIN6 insulin promoter up-regulation; z-score at 5 µM; MIN6 insulin promoter-GFP reporter, high-content imaging; hits give high values; 190,000 compounds, 0.3% hits;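 active = z-score above 3 at 5 µM with at least 500 cells counted in the well; inconclusive = wells under 500 cells, flagged as cytotoxic or low count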
# L major viab – Leishmania major promastigote growth inhibition | Leishmania major promastigotes, resazurin fluorescence viability | inhibition, % at 10 µM | 200,000 compounds, 9% hits; in the data active = inhibition above about 50%;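 also: promastigotes grown with compound for 44 hours at 28 °C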
# WT yeast gro inh – growth inhibition of WT yeast, mitochondrial fusion screen. inhibition, % at 10 µM. mitochondrial fusion phenotypic screen, WT strain. 190,000 compounds, 2.1% hits; in the data active = inhibition above about 58%; tested in S. cerevisiae
# ROMK primary – modulates human ROMK potassium channel activity | P48048 | Tet-inducible ROMK, thallium flux fluorescence; actives lie on both sides | B-score at 10 µM | 130,000 compounds, 2% hits;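 active = signal ratio slope over the read window, or its plate-corrected B-score, at least 3 SD from the plate mean, either direction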;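 also: B-score of the F/F0 ratio slope over 7 to 12 s after thallium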
# Insulin prom inh – TRM-6 insulin promoter activity inhibition; inhibition, % at 2 µM; TRM-6 cells (human fetal islet line), insulin promoter-eGFP reporter, imaging; reporter expression induced with tamoxifen; AID 1273; 130,000 compounds, 0.9% hits;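 active = inhibition above the mean plus 3 SD, with well images judged a real hit on visual review, cut at about 60% in these data, passing the limit was not always enough; inconclusive = inhibition over the cutoff but images rejected on review; inactive = inhibition not above the cutoff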
# Cl transport mod – KCC2 (human) Cl- transport modulation; Q9H2X9; AID 1456; KCC2 cells, thallium flux FluoZin-2 fluorescence; 190,000 compounds, 2.2% hits; B-score of Tl+ flux slope (higher = more flux/activation; lower = inhibition) at 10 µM;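 active = thallium flux slope and its plate-corrected score both differing from the plate sample mean at a set confidence after two filtering rounds, in either direction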;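 also: slope of fluorescence scaled to starting intensity during 10 to 20 s after thallium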
# Target sequence (Q9H2X9 whole entry, looked up): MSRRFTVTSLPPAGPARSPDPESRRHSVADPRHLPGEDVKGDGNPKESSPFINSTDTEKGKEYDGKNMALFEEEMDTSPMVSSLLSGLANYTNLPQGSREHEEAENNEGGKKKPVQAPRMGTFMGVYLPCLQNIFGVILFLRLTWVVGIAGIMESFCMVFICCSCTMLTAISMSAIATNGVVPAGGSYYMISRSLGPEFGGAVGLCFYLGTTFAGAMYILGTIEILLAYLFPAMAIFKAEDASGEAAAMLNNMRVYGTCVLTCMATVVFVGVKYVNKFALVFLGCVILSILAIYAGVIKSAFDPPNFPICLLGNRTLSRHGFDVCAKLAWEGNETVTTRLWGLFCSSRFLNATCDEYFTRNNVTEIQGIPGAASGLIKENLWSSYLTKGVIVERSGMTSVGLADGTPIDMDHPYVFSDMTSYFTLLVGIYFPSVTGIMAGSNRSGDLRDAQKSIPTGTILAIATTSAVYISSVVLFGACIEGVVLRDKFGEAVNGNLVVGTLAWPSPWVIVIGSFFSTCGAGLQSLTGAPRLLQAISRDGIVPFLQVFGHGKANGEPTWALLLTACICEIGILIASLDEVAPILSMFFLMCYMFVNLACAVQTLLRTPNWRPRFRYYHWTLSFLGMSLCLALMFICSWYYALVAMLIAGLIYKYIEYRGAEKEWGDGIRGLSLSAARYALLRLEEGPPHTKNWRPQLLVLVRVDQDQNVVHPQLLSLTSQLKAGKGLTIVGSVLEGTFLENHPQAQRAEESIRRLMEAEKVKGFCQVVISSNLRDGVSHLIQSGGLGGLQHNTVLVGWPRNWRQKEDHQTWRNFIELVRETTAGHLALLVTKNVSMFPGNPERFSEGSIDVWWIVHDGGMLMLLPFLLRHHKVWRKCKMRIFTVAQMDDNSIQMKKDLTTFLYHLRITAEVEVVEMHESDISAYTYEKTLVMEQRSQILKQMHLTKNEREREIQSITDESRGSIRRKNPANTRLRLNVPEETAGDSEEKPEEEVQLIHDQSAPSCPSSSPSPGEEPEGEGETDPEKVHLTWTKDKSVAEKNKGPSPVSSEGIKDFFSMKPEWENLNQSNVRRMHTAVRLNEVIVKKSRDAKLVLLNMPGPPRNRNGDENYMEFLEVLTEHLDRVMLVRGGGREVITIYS
# * = called active by the depositor; i = inactive; ? = inconclusive; . = no result shown. Rows were chosen to be rich in hits. Some 12% of all compounds tested hit in one or more screens of this group.
SMILES,Ins promoter up,L major viab,WT yeast gro inh,ROMK primary,Insulin prom inh,Cl transport mod
O=C(O)c1ccc(N/N=C/c2ccc(-c3cc(Cl)ccc3Cl)o2)cc1,0.31,.,.,0.916,.,-0.781
Cc1ccc(/C=C2\C(=O)ON=C2c2ccccc2)o1,0.11,-0.3,19.8,0.0524,-5.6,-0.65
CC(=O)c1cccc(NC(=O)N2CCCC2C(=O)NCc2ccc(F)cc2)c1 (centres undefined),-1.03,-3.5,-9.3,0.666,.,-1.11
COc1ccccc1-c1nnc(SCC(=O)Nc2c(Cl)cccc2Cl)o1,0.61,5.7,-0.8,0.259,7.1,.
CN1C/C(=C/c2ccsc2)C(=O)/C(=C/c2ccsc2)C1,-0.23,100.4*,4.3,.,.,-0.0716
Cc1ccc(C)c(S(=O)(=O)N2CCN(C(C(=O)Nc3ccc(F)cc3)c3ccccc3)CC2)c1 (centres undefined),0.18,55.8*,0.4,0.582,1.6,0.977
O=C1c2ccccc2NC(c2ccccc2)N1/N=C/c1ccccc1 (centres undefined),-0.04,4.8,-2.7,.,.,.
Nc1cccn2c(-c3ccc(Cl)c(Cl)c3)cnc12,0.53,64.7*,39.0,-0.124,.,0.48
COc1ccccc1-c1nnc(SCC(=O)NCc2c(C)c(Cl)cc(C(C)C)c2O)o1,0.59,20.6,78.2*,.,4.8,0.314
COc1ccc(C2=NN3C(=O)c4c(ccc(OC)c4OC)C3C2)cc1 (centres undefined),-0.22,60.0*,4.8,.,39.1,-1.33
O=C1CC(N2CCN(Cc3ccccc3)CC2)C(=O)N1CCc1ccccc1 (centres undefined),-0.87,88.4*,2.1,1.15,15.2,-0.712
O=C(COC(=O)c1ccccc1OCC(=O)Nc1ccc(Br)cc1)Nc1ccccc1,0.36,65.1*,1.1,0.0415,46.0,0.288
COc1ccc(C2N(S(=O)(=O)c3ccccc3)CCN2S(=O)(=O)c2ccc(C)cc2)cc1 (centres undefined),.,99.8*,12.2,1.21,.,-0.128
COc1cc2c(cc1NCc1ccc3c(c1)OCO3)oc1ccccc12,-0.26,-2.0,13.3,.,50.0,-1.63
COc1ccc(/C=N/NC(=O)c2ccccc2)cc1CN1CCN(c2ccc(F)cc2)CC1,-0.08,8.0,-10.8,0.319,.,-0.0065
Cc1ccc(-n2c(C)cc(C(=O)COC(=O)C3=NNC(=O)CC3)c2C)cc1,1.05,95.0*,-13.1,1.14,8.1,-0.39
NC(=O)c1ccsc1NC(=O)C1CCCN1S(=O)(=O)c1ccc(Cl)cc1 (centres undefined),0.73,0.7,5.0,0.363,-26.7,.
Nc1nc(SCC(=O)NCc2ccc3c(c2)OCO3)n[nH]1,0.02,-0.4,-3.2,0.216,65.0*,0.0162
Cn1nnnc1SC(C(=O)Nc1cccc(C(F)(F)F)c1)c1ccccc1 (centres undefined),0.66,61.5*,15.3,-0.0379,6.9,0.761
CN(C)S(=O)(=O)Oc1cccc(C(=O)Nc2ccc([N+](=O)[O-])cc2)c1,3.38*,5.1,-9.4,0.263,-6.7,-0.0844
COc1ccc(N2C(=O)C3C4C=CC(C4)C3C2=O)nn1 (centres undefined),0.12,-2.4,-11.0,.,61.3,0.517
NNC(=S)Nc1ccc(S(=O)(=O)N2CCCCC2)cc1,0.2,.,.,1.37,.,-1.57
CC(C)N1CCc2c(sc(NC(=O)c3cc(-c4cccs4)nc4ccccc34)c2C(N)=O)C1,1.47,91.5*,48.9,-0.634,-209.5,0.01
FC(F)(F)c1cccc(NC(=S)NNC(=S)Nc2cccc(C(F)(F)F)c2)c1,-0.76,.,.,.,.,-1.41
Cc1ccc(Oc2ccc(Cl)cc2NC(=O)c2ccc(F)cc2F)cc1,-0.88,58.3*,13.3,.,-21.6,0.508
SMILES,Ins promoter up,L major viab,WT yeast gro inh,ROMK primary,Insulin prom inh,Cl transport mod
CCN(CC)S(=O)(=O)c1cccc(-c2nnc(SCc3nnc(-c4ccccc4)o3)n2C)c1,-1.38,-1.2,.,.,3.6,-0.792
Cc1cccc(NC(=S)NNC(=O)c2ccccc2Br)c1,-0.42,-4.6,-8.9,0.575,3.1,3
CCOC(=O)Cn1c(CN(Cc2ccccc2)Cc2ccccc2)nc2c1c(=O)n(C)c(=O)n2C,-1.49,42.5,55.8,.,.,-1.28
COC(=O)CP(=O)(c1ccccc1)c1ccccc1,.,-3.8,69.3*,9.27e-05,-38.5,.
Clc1ccc(SCCCCN2CCNCC2)cc1,0.45,100.2*,37.2,.,6.9,0.00312
Cc1ccc(C2=NN(C(=O)C3CCCO3)C(c3ccco3)C2)cc1 (centres undefined),.,18.7,3.0,-1.6,4.3,-0.0228
COc1ccc2cc3cc(C(=O)N4CCN(Cc5ccc6c(c5)OCO6)CC4)oc3nc2c1,-0.52,0.9,-1.6,.,21.9,.
O=C(N/N=C/c1sc(=O)n(-c2ccccc2)c1Cl)c1ccncc1,2.56,9.7,-1.6,-1.08,14.3,-0.0472
Cc1noc(C)c1C(=O)N1CCc2ccccc21,0.56,-7.3,22.0,0.0627,25.0,0.857
Cc1nc2ccccn2c1C(=O)N=Nc1c(O)n(CCC(C)C)c2ccccc12,-3.23,66.9*,12.7,.,.,-0.689
O=S(=O)(c1cccc2ccccc12)n1nnc2ccccc21,-1.1,1.7,-5.1,-0.225,17.1,-0.634
COc1ccccc1Sc1nc(-c2ccccn2)ncc1OC,-1.15,83.4*,56.8,0.436,51.2,.
COc1ccc(/C=C\C(=O)NCc2ccc3[nH]c(C)cc3c2)cc1OC,-0.43,6.6,-1.9,0.759,35.0,0
O=C(COc1ccc(Cl)cc1Cl)OCC(=O)N1CCCc2ccccc21,0.06,-6.6,52.3,.,.,0.0016
CC(C)CSc1nsc(N)n1,-0.13,-1.5,20.2,.,85.7*,1.63
O=C(c1ccccc1F)N1CCN(c2ccccc2)CC1,0.02,-1.7,-1.7,.,-65.0,-1.27
CC(=O)N1CCN(C(=S)NCc2ccccc2)CC1,0.18,-2.9,4.9,0.118,.,1.88
CCCc1nc2ccc(NC(=O)c3cccs3)cc2c(=O)n1Cc1ccccc1Cl,0.99,50.0*,7.6,.,20.7,-0.116
Cc1cccc(/C(N)=N/OC(=O)N2CCOCC2)c1,-0.61,56.3*,-5.5,.,.,1.14
O=C(N1CCN(Cc2ccccc2)CC1)C12CC3CC(CC(C3)C1)C2,-0.34,-1.0,-20.9,-0.961,11.1,.
COc1ccc(N(C(=O)C(C)C)S(=O)(=O)c2cccc([N+](=O)[O-])c2)cc1,-0.27,5.5,33.2,-0.764,-128.6,-0.436
COc1ccc(C(=O)CSc2nnc(CNc3ccc(C)cc3C)n2Cc2ccco2)cc1,-1.96,41.9,5.5,.,.,-1.07
Cc1cc(C)c2c(N)c(C(=O)c3ccccc3Cl)sc2n1,-1.91,.,.,.,.,-0.915
COc1ccc(N2C(=O)C(=O)/C(=C(/O)c3ccc(C)cc3)C2c2cccnc2)cc1 (centres undefined),0.24,0.8,-11.2,-0.0992,-25.0,0
O=C(NC(Cc1c[nH]c2ccccc12)C(=O)Nc1ccc(F)c([N+](=O)[O-])c1)c1cccs1 (centres undefined),0.02,64.8*,-9.9,.,.,-3.17
NC(=NC(=O)c1ccccc1)N1N=CCC1c1ccccc1 (centres undefined),1.52,7.0,10.4,0.149,.,0.682
